Our source for the growth values is PubChem BioAssay (NCI).

Where “and” joins values, the source holds several entries; their conditions need not be identical. Identical values can stand only once. Compounds without any hit were thinned out: in the full panel of roughly 83,000, 20% have a hit.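 Cells were grown in 96-well plates and exposed to the test compound at a single concentration for 48 hours; results are reported as percent growth, with values below 10 considered active.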 Calls of active or inactive are those of the source.

In the first experiment the test system is MDA-MB-435 melanoma. The experiment in a line: NCI-60 one-dose screen, 48 h (100 = growth as untreated, 0 = no growth, -100 = all killed). The note with it: 0.01 µM. The protocol:
Growth inhibition of the MDA-MB-435 human Melanoma tumor cell line is measured as a screen for anti-cancer activity. Cells are grown in 96 well plates and exposed to the test compound for 48 hours. Compounds are tested at a single concentration, which is 10^-5 M for most compounds. The reported endpoint is percent growth (GI% or GIPRCNT), where numbers from 0 - 100% represent growth inhibition, and numbers from -100% - 0 represent cell death. For example, a value of 40 represents 60% growth inhibition. A value of 0 means no net growth occurred over the course of the experiment. A value of -40 indicates 40% of cells at the beginning of the experiment died by the end of the experiment. A value of -100 means all cells are dead at the end of the experiment.
NCI-60 Human Tumor Cell Lines Screen was performed using the standard one-dose NCI protocol, which is described in more detail at https://dtp.cancer.gov/discovery_development/nci-60/default.htm.
Compounds with GIPRCNT values below 10 were considered active. Activity score was based on GIPRCNT using the following formula: […]
Score is 0 for GIPRCNT values of 100 or above, 50 for GIPRCNT values of 0, and 100 for GIPRCNT values of -100.
Take `CC(=O)O[C@H]1C(=O)[C@@]2(C)[C@H]([C@H](OC(=O)c3ccccc3)[C@]3(O)C[C@H](OC(=O)[C@H](O)[C@@H](NC(=O)c4ccccc4)c4ccccc4)C(C)=C1C3(C)C)[C@]1(OC(C)=O)CO[C@@H]1C[C@@H]2O`: the growth was -84.7% (active).

Still in this experiment, the particulars now being: 2.5 µM.
Turning to `CC(=O)O[C@H]1C(=O)[C@@]2(C)[C@H]([C@H](OC(=O)c3ccccc3)[C@]3(O)C[C@H](OC(=O)[C@H](O)[C@@H](NC(=O)c4ccccc4)c4ccccc4)C(C)=C1C3(C)C)[C@]1(OC(C)=O)CO[C@@H]1C[C@@H]2O`, the growth is -41.9% (active).

Staying with this experiment, now noted: 5 µM.
As for `CC(=O)O[C@H]1C(=O)[C@@]2(C)[C@H]([C@H](OC(=O)c3ccccc3)[C@]3(O)C[C@H](OC(=O)[C@H](O)[C@@H](NC(=O)c4ccccc4)c4ccccc4)C(C)=C1C3(C)C)[C@]1(OC(C)=O)CO[C@@H]1C[C@@H]2O`, the growth is -19.9% (active).

The same experiment, now with this note: 10 µM.
For `CC(=O)O[C@H]1C(=O)[C@@]2(C)[C@H]([C@H](OC(=O)c3ccccc3)[C@]3(O)C[C@H](OC(=O)[C@H](O)[C@@H](NC(=O)c4ccccc4)c4ccccc4)C(C)=C1C3(C)C)[C@]1(OC(C)=O)CO[C@@H]1C[C@@H]2O`, the growth is -4.97% (active) and -14.7% (active).

With `Cn1c2nc3ccccc3c-2nc2ccccc21`, the growth is 109% (inactive) and 125% (inactive).

`CCC(=O)Oc1ccc(/C=N/NC(N)=S)nc1`: the growth was 54.9% (inactive).

On to `S=P(N1CC1)(N1CC1)N1CC1`, for which the growth is 105% (inactive) and 97.2% (inactive). Same read-out and setting: to `Cc1cc(O)c2c(c1O)C(=O)C13C(=C2O)C(=O)C2C(O)C1C1C(O)C3C(=O)C3=C(O)c4c(O)cc(C)c(O)c4C(=O)C321` (stereo not given) belongs -14.7% (active).

On to `COc1ccc2oc(-c3ccc(Cl)cc3)c(N3CCN(C)CC3)c2c1`, for which the growth was -19.3% (active). On the same count and under the same terms, to `Cc1c(-c2ccccc2)[nH]c2ccccc12` belongs 111% (inactive). As to `COc1ccc2c(c1)[nH]c1c(/C=C/c3ccccc3)nccc12`, the growth is 85% (inactive). Still for that read-out and setting: with `COc1ccc(C(C#N)=C2C=CC(=NO)C=C2)cc1` the figure was 23.2% (inactive); with `O=C(NC(=S)Nc1ccccn1)c1ccccc1`, 105% (inactive).

With `CN(C)CCNc1cccc2sc3ccc(O)cc3c(=O)c12`, the growth was 29.3% (inactive). The same measure, in the same setting: with `O=c1[nH]cc(/C=N\Nc2ccccc2)c(=O)[nH]1` the figure was 42.5% (inactive); with `CCC(C)(c1ccc(O)c(C)c1)c1ccc(O)c(C)c1`, 78.8% (inactive). Same read-out and setting: with `O=C1C(Cl)=C(Cl)C(Cl)(Cl)C(Cl)C1(Cl)Cl` (stereo not given) the figure was 111% (inactive); with `C=C1N(C)c2ccc(Cl)cc2C1(C)C`, 77.1% (inactive).

As to `O=C1c2cccc3cc([N+](=O)[O-])cc(c23)C(=O)N1CCN1CCCC1`, the growth is 16.2% (inactive). Still for that read-out and setting: to `COc1cc(N)ccc1Nc1c2ccccc2nc2ccccc12` belongs 87.9% (inactive); to `Cn1ncc2cc3c(Nc4ccc(Cl)cc4)cccc3nc21`, 100% (inactive).

As for `CC[C@@]1(OC(=O)CN(C)C)C(=O)OCc2c1cc1n(c2=O)Cc2cc3c(N)cccc3nc2-1`, the growth was -44.7% (active). The same measure, in the same setting: to `Cc1cc(N=C2C=CC(=[N+](C)C)C=C2)c(N)cc1N` belongs 101% (inactive); to `CC1CCC2(C(=O)O)CCC3(C)C(=CCC4C5(C)CC(O)C(O)C(C)(CO)C5C(O)CC43C)C2C1C` (stereo not given), 110% (inactive). Still for that read-out and setting: to `COc1ccc(N)c2c1C(=O)c1ccccc1C2=O` belongs 108% (inactive); to `CN(CC(=O)O)c1ccc(/C=C/c2ccnc3ccccc23)cc1`, 38.1% (inactive). Same read-out and setting: to `Cc1cc(C)c(N2C(=O)CC(Sc3ccccc3N)C2=O)c(C)c1` (stereo not given) belongs -20.8% (active); to `S=C1SCN(CCc2ccccc2)CN1CCc1ccccc1`, 98.6% (inactive).

With `O=C(CNS(=O)(=O)Cc1ccccc1)NNc1ccccc1`, the growth was 21.9% (inactive). Take `CCOC(=O)[C@]1(Br)CC[C@@]1(Br)C(=O)OCC`: the growth is 94.8% (inactive).

For the molecule `O=S(=O)(c1cc(Cl)ccc1O)c1cc(Cl)ccc1O`, the growth was 93.4% (inactive). In the case of `ClCCn1c(CCl)nc2ccc(Cl)cc21`, the growth was -83% (active).

Regarding `O=[N+]([O-])c1cc(S(=O)(=O)Nc2ccccc2)ccc1Cl`, the growth is 98.6% (inactive). The same measure, in the same setting: to `CN(C)c1ccc(/C=C/c2ccnc3ccccc23)cc1N` belongs 38.6% (inactive); to `O=Nc1ccc(Nc2ccccc2)cc1`, 83.6% (inactive); to `NCc1c(O)ccc2ccccc12`, 103% (inactive). On the same count and under the same terms, with `COc1cccc(C(c2cc3c(cc2O)OCO3)N2CCOCC2)c1OC` (stereo not given) the figure was 98% (inactive); with `O=C1c2ccccc2CCC1(Br)Br`, 3.86% (active); with `N#C/C(=C/N1C(=O)/C(=C/c2ccc([N+](=O)[O-])cc2)SC1=S)c1nc2ccccc2s1`, 99% (inactive).

Staying with this experiment, now noted: 100 µM.
Turning to `S=P(N1CC1)(N1CC1)N1CC1`, the growth is 64.8% (inactive).
